This is an account of results in PubChem BioAssay (Tox21).

Experiment [1] is described as follows: Caspase-3/7 induction in HepG2 cells by small molecules, qHTS assay (AID 1346978). Further: nearly all actives have a fitted effect of over 15% in size. The method, boiled down:
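Caspase-3/7 induction was measured by Caspase-Glo 3/7 luminescence (30 min, room temperature) after a 17 hr compound exposure of wild-type HepG2 cells seeded at 2,000 per well and pre-incubated 5 hr.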

Experiment [2] in a line: Caspase-3/7 induction in CHO-K1 cells by small molecules, qHTS cell viability counter screen (AID 1346979). Further: nearly all actives have a fitted effect of over 35% in size. The method, boiled down: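 Wild-type CHO-K1 cells were seeded at 1,500 per well, rested 5hr at 37 C, then exposed to compounds in DMSO. After 16hr, CellTiter-Fluor reagent was added and fluorescence read 1hr later as the viability measure.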
For orientation: In qHTS, concentration-response curves come from the screen itself.

Experiment [3] in a line: Caspase-3/7 induction in CHO-K1 cells by small molecules, qHTS assay (AID 1346980). Further: nearly all actives have a fitted effect of over 15% in size. The method, boiled down: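 Luminescent Caspase-Glo 3/7 read (30min, room temperature) quantified apoptosis induction. Cells were wild-type CHO-K1, treated with compound for 17hr at 37 C and 5% CO2.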
A short description of experiment [4]: Caspase-3/7 induction in HepG2 cells by small molecules, qHTS cell viability counter screen (AID 1346981). Further: series mostly up to about 92 µM; nearly all actives have a fitted effect of over 30% in size. The method, boiled down: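 CellTiter-Fluor fluorescence measured viability in the same wells used for Caspase-Glo 3/7. HepG2 (wild type) at 2,000 cells/well were pre-incubated 5 hr, dosed, and given reagent at 16 hr, with 1 hr further at 37C.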
For experiment [5], the target named is Nuclear receptor subfamily 1 group I member 2 (Homo sapiens) (UniProt O75469). Briefly: Human pregnane X receptor (PXR) small molecule agonists, qHTS assay (AID 1346982). Further: nearly all actives have a fitted effect of over 35% in size. Further: potency means the concentration at half of the fitted maximal effect. The method, boiled down: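 Agonist mode: luminescence from ONE-Glo after 24 h compound exposure at 37C in HepG2 cells carrying hPXR-responsive CYP3A4 luciferase, plated in charcoal-stripped serum medium 5 h beforehand.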
Nuclear receptor subfamily 1 group I member 2 (Homo sapiens), sequence (O75469 whole entry, looked up): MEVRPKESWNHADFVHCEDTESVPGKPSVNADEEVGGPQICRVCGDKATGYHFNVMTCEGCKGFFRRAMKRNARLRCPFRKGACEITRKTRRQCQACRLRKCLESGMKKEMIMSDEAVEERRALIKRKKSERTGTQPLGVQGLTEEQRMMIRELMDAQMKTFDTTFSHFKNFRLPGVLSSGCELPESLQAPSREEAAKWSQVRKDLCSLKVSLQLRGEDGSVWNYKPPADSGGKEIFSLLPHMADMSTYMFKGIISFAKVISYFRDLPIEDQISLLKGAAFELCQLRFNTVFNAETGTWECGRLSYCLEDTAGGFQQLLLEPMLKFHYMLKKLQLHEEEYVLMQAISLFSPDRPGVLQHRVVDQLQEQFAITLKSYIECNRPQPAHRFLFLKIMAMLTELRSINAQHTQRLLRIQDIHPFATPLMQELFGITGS

In experiment [6] the target is Cytochrome P450 2D6 (Homo sapiens) (UniProt P10635). Put plainly: Cytochrome P450 Family 2 Subfamily D Member 6 (CYP2D6) small molecule antagonists: luciferase reporter qHTS assay (AID 1671196). Further: series mostly up to about 120 µM; nearly all actives have a fitted effect of over 50% in size. The procedure, abridged:
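CYP2D6 activity was followed as luminescence from its luciferin product after a 1 h NADPH-driven reaction at room temperature. Enzyme-substrate mix and compound were pre-incubated for 10 min, and the signal was read 20 min after adding detection reagent.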

In experiment [7] the target is Cytochrome P450 2C19 (Homo sapiens) (UniProt P33261). Briefly: Cytochrome P450 Family 2 Subfamily C Member 19 (CYP2C19) small molecule antagonists: luciferase reporter qHTS assay (AID 1671197). Further: nearly all actives have a fitted effect of over 65% in size. Further: potency means the concentration at half of the fitted maximal effect. The procedure, abridged: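 Enzyme-substrate mix with proluciferin substrate (P450-Glo CYP2C19 system) preincubated with compounds 10 min at room temperature; NADPH regeneration solution added, 37C for 1 h; detection reagent stops reaction, luminescence read after 20 min. Ketoconazole positive control.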
Cytochrome P450 2C19 (Homo sapiens), sequence (P33261 whole entry, looked up): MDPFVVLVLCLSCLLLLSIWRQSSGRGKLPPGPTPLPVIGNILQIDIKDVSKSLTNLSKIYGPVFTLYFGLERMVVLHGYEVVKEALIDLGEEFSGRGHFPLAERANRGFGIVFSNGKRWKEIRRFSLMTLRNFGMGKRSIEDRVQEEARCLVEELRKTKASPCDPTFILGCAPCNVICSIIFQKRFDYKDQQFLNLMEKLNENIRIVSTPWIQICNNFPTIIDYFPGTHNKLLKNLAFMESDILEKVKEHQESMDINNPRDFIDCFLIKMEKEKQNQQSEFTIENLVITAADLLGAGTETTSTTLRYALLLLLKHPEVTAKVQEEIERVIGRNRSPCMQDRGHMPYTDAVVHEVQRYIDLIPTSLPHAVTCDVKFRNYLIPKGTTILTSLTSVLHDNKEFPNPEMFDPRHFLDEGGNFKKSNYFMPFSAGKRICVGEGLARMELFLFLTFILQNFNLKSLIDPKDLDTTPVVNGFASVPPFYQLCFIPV

The target of experiment [8] is Cytochrome P450 2C9 (Homo sapiens) (UniProt P11712). Briefly: Cytochrome P450 Family 2 Subfamily C Member 9 (CYP2C9) small molecule antagonists: luciferase reporter qHTS assay (AID 1671198). Further: nearly all actives have a fitted effect of over 50% in size. Further: potency means the concentration at half of the fitted maximal effect. The method, boiled down: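 Enzyme-substrate mix preincubated with compound 10 min at room temperature; reaction started with NADPH regeneration solution, 1 h 37C. Luminescent luciferin product read after 20 min detection reagent.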
Cytochrome P450 2C9 (Homo sapiens), sequence (P11712 whole entry, looked up): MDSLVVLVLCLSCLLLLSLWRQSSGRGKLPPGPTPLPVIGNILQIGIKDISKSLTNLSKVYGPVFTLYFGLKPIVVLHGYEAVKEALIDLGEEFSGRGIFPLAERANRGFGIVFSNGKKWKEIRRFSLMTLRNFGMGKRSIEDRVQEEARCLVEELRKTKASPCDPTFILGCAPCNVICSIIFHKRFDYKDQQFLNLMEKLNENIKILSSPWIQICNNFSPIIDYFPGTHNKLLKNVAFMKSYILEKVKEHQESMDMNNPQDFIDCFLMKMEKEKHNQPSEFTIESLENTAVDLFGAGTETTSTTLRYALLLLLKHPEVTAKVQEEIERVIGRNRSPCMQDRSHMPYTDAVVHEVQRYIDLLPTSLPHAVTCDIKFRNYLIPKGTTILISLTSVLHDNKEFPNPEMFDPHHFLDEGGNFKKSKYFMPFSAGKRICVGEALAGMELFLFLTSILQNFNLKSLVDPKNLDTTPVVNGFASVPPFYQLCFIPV
A general note: In a reporter assay the amount or activity of a reporter protein is the signal.

Experiment [9] addresses Voltage-gated inwardly rectifying potassium channel KCNH2 (Homo sapiens) (UniProt Q12809). Put plainly: Human Ether-a-go-go-Related Gene (hERG) channel small molecule antagonists: fluorescence cell-based qHTS assay (AID 1671200).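 Further: hERG-expressing U2OS cells given a thallium stimulus after FluxOR II dye loading; series mostly up to about 77 µM; nearly all actives have a fitted effect of over 50% in size.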 The procedure, abridged:
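U2OS cells expressing the channel were plated at 1000 cells/well, incubated overnight at 37 C, then loaded with FluxOR II thallium-sensitive dye for 1 h at room temperature in the dark, with a further 10 min at room temperature before stimulation.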
In general terms: The hERG channel carries a current that helps repolarise heart muscle cells.

In experiment [10] the target is Cytochrome P450 3A4 (Homo sapiens) (UniProt P08684). Put plainly: Cytochrome P450 Family 3 Subfamily A Member 4 (CYP3A4) small molecule antagonists: luciferase reporter qHTS assay (AID 1671201). Further: series mostly up to about 120 µM; nearly all actives have a fitted effect of over 50% in size. The method, boiled down: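 P450-Glo CYP3A4 system with proluciferin substrate; compounds preincubated 10 min RT with enzyme-substrate mix, then NADPH regeneration added for 1 h RT. Detection reagent 20 min, luminescence read as relative luminescence units.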
Cytochrome P450 3A4 (Homo sapiens), sequence (P08684 whole entry, looked up): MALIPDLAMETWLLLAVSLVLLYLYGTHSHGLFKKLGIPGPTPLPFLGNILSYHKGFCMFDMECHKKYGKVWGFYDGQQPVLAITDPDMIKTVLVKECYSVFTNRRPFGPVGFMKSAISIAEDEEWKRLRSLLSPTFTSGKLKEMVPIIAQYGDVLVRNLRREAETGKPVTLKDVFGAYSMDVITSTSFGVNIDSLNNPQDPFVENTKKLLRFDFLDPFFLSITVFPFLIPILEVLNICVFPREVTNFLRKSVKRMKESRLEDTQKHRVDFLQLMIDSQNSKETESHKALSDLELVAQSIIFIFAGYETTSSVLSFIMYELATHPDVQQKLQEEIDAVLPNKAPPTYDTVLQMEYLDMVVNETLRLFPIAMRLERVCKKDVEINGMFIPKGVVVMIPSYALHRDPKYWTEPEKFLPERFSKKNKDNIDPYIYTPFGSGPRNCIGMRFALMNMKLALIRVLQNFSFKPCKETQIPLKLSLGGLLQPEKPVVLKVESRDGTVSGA

The target in experiment [11] is Cytochrome P450 1A2 (Homo sapiens) (UniProt P05177). Briefly: Cytochrome P450 Family 1 Subfamily A Member 2 (CYP1A2) small molecule antagonists: luciferase reporter qHTS assay (AID 1671199). Further: nearly all actives have a fitted effect of over 50% in size. Further: potency means the concentration at half of the fitted maximal effect. The procedure, abridged:
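Luminescence from luciferin formed by CYP1A2 from a proluciferin substrate, read 20 min after detection reagent. Compound was pre-incubated 10 min with enzyme-substrate, and reaction started with NADPH regeneration solution for 1 h at room temperature; furafylline control.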

The target in experiment [12] is Nuclear receptor subfamily 1 group I member 2 (Rattus norvegicus) (UniProt Q9R1A7). Briefly: Rat pregnane X receptor (rPXR) activation by small molecules, qHTS assay (AID 1346983). Further: nearly all actives have a fitted effect of over 20% in size. The following applies: rPXR luciferase reporter cells, One-Glo luminescence, 24 h; max activation: stronger effect = higher value. The procedure, abridged: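 Luminescent readout (One-Glo luciferase, 30 min room temperature) followed 24 hr compound treatment at 37 C of rPXR cells plated 2,000 per well and preincubated 5hr; qHTS format with compounds delivered in DMSO.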
Nuclear receptor subfamily 1 group I member 2 (Rattus norvegicus), sequence (Q9R1A7 whole entry, looked up): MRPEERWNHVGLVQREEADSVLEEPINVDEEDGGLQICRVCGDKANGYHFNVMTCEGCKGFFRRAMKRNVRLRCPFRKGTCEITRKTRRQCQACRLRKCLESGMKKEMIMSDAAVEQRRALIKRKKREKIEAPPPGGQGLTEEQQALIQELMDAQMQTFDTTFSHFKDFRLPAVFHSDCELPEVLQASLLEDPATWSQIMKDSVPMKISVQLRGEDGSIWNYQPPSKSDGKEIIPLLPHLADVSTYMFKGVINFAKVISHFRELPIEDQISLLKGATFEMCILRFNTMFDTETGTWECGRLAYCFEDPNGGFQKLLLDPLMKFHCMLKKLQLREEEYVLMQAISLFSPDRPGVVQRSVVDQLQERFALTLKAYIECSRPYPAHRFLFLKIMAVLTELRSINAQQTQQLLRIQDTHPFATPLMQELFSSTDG

Experiment [13] has as its target Nuclear receptor subfamily 1 group I member 2 (Homo sapiens) (UniProt O75469). Put plainly: CYP3A4 induction through human pregnane X receptor (PXR) by small molecules, qHTS assay (AID 1346984). Further: nearly all actives have a fitted effect of over 40% in size. The method, boiled down:
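Read-out is luminescence after One-Glo addition, following a 3 hr, 37C incubation with Luciferin-IPA CYP3A4 substrate (3uM final). Before that, compounds were on DPX-2 cells (HepG2 co-transfected with PXR element plus CYP3A4-promoter luciferase) for 24 hr at 37C.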

Experiment [14] has the same target. Put plainly: Human pregnane X receptor (PXR) activation by small molecules, qHTS assay (AID 1346985). Further: nearly all actives have a fitted effect of over 40% in size. The method, boiled down: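 DPX-2 cells (HepG2 co-transfected with a PXR response element and a CYP3A4-promoter luciferase construct) were seeded at 2,000 per well, rested 5 hr at 37C, then exposed to DMSO-dissolved compounds for 24 hr. Activation was read as luciferase luminescence.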

Several values for one entry are separate records, joined by “and”; a condition that tells them apart may be missing. Equal values may be shown once. Results filed as inconclusive are left out. Some structures have more than one record in an assay (separate samples or runs), and their calls can disagree. Activity calls are given as the source filed them. The call rests on the fitted dose curve; in most records, active means well fitted curve in the direction sought with a large enough effect in the repeat runs; inconclusive means weak or mixed curves; inactive means no such curve, though single readings can be large; an effect the other way counts as inactive or inconclusive.
On the % scale 0 is the no-effect control and ±100 the full control effect.

Cytochrome P450 1A2 (Homo sapiens), sequence (P05177 whole entry, looked up): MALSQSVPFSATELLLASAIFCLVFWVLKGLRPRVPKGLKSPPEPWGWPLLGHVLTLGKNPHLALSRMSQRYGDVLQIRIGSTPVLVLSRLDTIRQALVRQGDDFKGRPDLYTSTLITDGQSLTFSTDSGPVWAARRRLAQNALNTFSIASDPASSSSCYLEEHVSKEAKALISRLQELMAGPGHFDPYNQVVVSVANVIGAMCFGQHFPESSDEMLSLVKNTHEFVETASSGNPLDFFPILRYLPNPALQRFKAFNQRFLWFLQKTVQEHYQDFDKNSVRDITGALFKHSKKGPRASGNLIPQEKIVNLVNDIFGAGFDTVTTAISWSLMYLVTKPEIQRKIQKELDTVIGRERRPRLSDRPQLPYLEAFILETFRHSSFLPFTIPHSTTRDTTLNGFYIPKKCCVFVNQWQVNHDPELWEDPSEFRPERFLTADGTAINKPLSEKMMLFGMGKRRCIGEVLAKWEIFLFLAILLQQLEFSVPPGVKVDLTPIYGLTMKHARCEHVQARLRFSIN
Cytochrome P450 2D6 (Homo sapiens), sequence (P10635 whole entry, looked up): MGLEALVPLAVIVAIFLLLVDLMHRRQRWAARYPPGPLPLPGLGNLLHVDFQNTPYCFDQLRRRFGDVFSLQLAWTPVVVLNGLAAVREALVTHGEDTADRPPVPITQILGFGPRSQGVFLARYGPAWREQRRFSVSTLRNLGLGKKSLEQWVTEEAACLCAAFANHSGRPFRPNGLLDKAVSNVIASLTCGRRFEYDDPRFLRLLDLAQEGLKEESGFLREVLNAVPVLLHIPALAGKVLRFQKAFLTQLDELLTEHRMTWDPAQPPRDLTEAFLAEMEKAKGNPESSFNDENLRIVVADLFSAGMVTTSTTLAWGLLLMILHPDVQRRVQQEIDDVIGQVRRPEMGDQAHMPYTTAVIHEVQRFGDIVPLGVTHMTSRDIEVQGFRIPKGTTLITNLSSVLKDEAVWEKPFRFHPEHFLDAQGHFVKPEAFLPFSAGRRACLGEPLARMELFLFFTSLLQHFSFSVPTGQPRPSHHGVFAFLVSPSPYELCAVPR
Voltage-gated inwardly rectifying potassium channel KCNH2 (Homo sapiens), sequence (Q12809 whole entry, looked up): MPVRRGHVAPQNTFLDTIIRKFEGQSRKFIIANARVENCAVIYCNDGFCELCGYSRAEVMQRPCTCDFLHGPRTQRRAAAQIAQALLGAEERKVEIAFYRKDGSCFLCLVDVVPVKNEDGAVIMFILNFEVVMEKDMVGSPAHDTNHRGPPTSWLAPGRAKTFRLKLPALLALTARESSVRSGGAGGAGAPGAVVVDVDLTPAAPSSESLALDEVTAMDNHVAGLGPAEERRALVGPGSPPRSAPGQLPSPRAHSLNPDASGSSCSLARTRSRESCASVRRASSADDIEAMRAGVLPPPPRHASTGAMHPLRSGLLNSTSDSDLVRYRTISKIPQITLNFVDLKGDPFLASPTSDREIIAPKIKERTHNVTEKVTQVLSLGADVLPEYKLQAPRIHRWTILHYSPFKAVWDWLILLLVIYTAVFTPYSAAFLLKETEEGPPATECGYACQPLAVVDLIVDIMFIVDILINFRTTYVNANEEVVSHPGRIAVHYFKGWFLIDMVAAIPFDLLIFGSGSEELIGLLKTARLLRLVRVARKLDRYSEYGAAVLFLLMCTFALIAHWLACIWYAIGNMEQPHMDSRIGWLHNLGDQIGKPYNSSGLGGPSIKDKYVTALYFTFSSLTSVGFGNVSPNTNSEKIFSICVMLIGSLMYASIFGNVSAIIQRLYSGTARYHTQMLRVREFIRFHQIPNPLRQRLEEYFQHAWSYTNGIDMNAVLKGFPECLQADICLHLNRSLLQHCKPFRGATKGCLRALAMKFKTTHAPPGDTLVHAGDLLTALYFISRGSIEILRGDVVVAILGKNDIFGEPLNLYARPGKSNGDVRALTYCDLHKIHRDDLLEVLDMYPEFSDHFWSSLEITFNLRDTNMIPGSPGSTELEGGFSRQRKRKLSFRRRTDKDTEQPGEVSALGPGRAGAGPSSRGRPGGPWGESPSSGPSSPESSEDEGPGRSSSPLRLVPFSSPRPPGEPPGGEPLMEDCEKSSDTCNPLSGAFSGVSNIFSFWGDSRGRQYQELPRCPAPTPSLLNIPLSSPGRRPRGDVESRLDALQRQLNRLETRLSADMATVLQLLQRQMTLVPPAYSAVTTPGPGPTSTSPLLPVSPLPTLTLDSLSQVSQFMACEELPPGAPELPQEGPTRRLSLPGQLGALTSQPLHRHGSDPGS

On to `O=S1(=O)CCCO1`, for which the Potency entry in [1], in [2], in [3], in experiment [4], in [5] and in experiment [6] was “inactive” in each case. The Potency entry in experiment [7], in experiment [8], in experiment [9] and in experiment [10] was “inactive” each time.
For `Clc1ccc(Sc2cc(Cl)c(Cl)cc2Cl)cc1`, the Potency entry in [1], in [2], in experiment [3], in experiment [4], in experiment [6] and in [8] was “inactive” each time. Also, the Potency result in [9] and in experiment [10] was “inactive” throughout. In addition, the Potency in [5] was 59.5 µM (active) and inactive; in experiment [7] it was 6.92 µM (active) and 3.17 µM (active); in experiment [11], 11 µM (active) and 3.99 µM (active).
On to `C[C@]12C=CC(=O)C=C1CC[C@H]1[C@@H]3C[C@@H](O)[C@](O)(C(=O)CO)[C@@]3(C)C[C@H](O)[C@@]12F`, for which the Potency result in experiment [1], in experiment [2], in [3], in experiment [4], in experiment [5] and in [13] was “inactive” each time. Moreover, the Potency result in experiment [14], in experiment [6], in experiment [11], in experiment [9] and in experiment [10] was “inactive” throughout. Further, the max activation in experiment [12] was -5.29% (inactive). For the same compound, the Potency in experiment [8] is 20 µM (active).
For `Cc1ccc(S(=O)(=O)O)cc1C`, the Potency entry in [1], in experiment [2], in experiment [3], in experiment [4], in experiment [5] and in [13] was “inactive” throughout. Also, the Potency entry in experiment [14], in experiment [7], in experiment [8], in experiment [11], in experiment [9] and in [10] was “inactive” in each case. Further, in experiment [12], the max activation is -0.712% (inactive).
For the compound `CCC(Cc1c(I)cc(I)c(N)c1I)C(=O)O` (configuration not stated), the Potency result in experiment [1], in experiment [2], in [3], in experiment [4], in [13] and in [14] was “inactive” each time. In addition, the Potency result in [6], in [7], in [9] and in experiment [10] was “inactive” in each case. The Potency in [5] was 52.8 µM (active); in experiment [8], 30.7 µM (active) and 30.9 µM (active). Besides, the max activation in [12] is -1.5% (inactive).
Regarding `CC1(C)C(C=C(Cl)Cl)C1C(=O)OCc1cccc(Oc2ccccc2)c1` (configuration not stated), the Potency result in experiment [1], in experiment [2], in experiment [3], in [4], in experiment [13] and in [14] was “inactive” in each case. The Potency result in experiment [9] and in [10] was “inactive” in each case. In addition, the Potency in [5] is 24.2 µM (active); in experiment [7], 7.91 µM (active) and 3.17 µM (active); in experiment [8], 15.8 µM (active) and 8.94 µM (active). Besides, the max activation in [12] was 4.94% (inactive).
